# Measured values taken from publication PMC7862700, “An all-to-all approach to the identification of sequence-specific readers for epigenetic DNA modifications on cytosine”.
# Columns and labels:
# Test in all cases: DAPPL (digital affinity profiling via proximity ligation, sequencing); 10 mM Tris-HCl pH 7.5, 50 mM NaCl, 1 mM DTT, 4% glycerol, room temperature, 30 min; GST-TFs on glutathione beads, 16-mer random dsDNA library, 0.1% formaldehyde crosslink after washing; high values mean tight binding
# FEV = target: T1, FEV (Homo sapiens, UniProt Q99581 1-238); details: protein: recombinant; tags: N-terminal GST; dsDNA, one strand shown
# T1 sequence: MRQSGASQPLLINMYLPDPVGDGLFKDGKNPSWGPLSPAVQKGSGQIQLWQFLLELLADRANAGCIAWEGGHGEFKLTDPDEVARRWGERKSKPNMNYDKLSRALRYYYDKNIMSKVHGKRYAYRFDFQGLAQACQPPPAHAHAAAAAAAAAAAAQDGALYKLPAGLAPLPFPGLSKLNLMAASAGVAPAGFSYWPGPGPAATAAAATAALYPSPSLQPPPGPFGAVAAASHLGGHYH
# Outline: (§1)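 Binding signal is each hexamer's read frequency for a factor divided by its frequency in the tag-only sample. The factors were GST-fused human transcription factors from yeast, captured on glutathione beads, DNA-barcoded and pooled with that sample. Pools were incubated with 200 nmole of a random double-stranded 16-mer DNA library in Tris/NaCl/DTT/glycerol buffer at room temperature for 30 min, then washed, crosslinked with 0.1% formaldehyde, proximity-ligated with BsaI/T4 ligase (1 h, 37 °C), PCR-amplified and sequenced on an Illumina NextSeq500.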
# ETV5 = ETV5 (Homo sapiens, UniProt P41161 1-510); details: protein: recombinant; tags: N-terminal GST; dsDNA, one strand shown
# ETV5, sequence (P41161 whole entry): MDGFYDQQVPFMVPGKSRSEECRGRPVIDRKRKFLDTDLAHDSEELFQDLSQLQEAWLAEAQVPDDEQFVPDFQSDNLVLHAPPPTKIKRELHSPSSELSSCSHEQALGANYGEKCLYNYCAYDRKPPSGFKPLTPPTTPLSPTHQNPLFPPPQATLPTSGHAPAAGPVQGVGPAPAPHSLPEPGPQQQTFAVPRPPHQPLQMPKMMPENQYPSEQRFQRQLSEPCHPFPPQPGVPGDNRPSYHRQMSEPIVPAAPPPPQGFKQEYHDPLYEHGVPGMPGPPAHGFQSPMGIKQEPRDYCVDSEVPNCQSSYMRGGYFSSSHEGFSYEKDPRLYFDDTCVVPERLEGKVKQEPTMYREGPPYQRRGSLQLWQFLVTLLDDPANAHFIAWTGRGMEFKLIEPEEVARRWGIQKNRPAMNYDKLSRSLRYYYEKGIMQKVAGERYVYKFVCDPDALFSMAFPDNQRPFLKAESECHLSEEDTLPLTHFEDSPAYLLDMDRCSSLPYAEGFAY
# Outline: as §1
# HSF1 = HSF1 (Homo sapiens, UniProt Q00613 1-529); details: protein: recombinant; tags: N-terminal GST; chain copies: 3; dsDNA, one strand shown
# HSF1, sequence (Q00613 whole entry): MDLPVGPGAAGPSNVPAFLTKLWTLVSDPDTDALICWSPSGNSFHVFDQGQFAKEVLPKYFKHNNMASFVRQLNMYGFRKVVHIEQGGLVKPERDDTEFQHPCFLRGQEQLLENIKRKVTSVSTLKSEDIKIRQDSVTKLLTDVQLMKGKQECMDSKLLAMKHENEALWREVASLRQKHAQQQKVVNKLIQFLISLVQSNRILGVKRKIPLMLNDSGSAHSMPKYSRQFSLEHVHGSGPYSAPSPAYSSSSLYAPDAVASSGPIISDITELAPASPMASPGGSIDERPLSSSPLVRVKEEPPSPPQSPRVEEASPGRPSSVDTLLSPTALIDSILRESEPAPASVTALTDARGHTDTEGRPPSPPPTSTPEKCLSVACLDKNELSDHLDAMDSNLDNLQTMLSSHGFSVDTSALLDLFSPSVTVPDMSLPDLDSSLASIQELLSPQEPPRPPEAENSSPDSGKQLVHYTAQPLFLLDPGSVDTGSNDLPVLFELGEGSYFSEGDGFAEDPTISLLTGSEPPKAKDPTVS
# Outline: as §1
# SPIC = target: T2, SPIC (Homo sapiens, UniProt Q8N5J4 1-248); details: protein: recombinant; tags: N-terminal GST; dsDNA, one strand shown
# T2 sequence: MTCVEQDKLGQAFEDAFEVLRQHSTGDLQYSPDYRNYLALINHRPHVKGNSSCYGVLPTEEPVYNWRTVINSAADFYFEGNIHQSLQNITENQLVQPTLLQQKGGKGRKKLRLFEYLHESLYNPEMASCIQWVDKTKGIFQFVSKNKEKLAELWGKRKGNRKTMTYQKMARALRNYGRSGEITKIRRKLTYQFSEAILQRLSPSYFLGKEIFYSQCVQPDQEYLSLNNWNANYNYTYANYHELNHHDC
# Outline: as §1
# ELF4 = ELF4 (Homo sapiens, UniProt Q99607 1-663); details: protein: recombinant; tags: N-terminal GST; dsDNA, one strand shown
# ELF4, sequence (Q99607 whole entry): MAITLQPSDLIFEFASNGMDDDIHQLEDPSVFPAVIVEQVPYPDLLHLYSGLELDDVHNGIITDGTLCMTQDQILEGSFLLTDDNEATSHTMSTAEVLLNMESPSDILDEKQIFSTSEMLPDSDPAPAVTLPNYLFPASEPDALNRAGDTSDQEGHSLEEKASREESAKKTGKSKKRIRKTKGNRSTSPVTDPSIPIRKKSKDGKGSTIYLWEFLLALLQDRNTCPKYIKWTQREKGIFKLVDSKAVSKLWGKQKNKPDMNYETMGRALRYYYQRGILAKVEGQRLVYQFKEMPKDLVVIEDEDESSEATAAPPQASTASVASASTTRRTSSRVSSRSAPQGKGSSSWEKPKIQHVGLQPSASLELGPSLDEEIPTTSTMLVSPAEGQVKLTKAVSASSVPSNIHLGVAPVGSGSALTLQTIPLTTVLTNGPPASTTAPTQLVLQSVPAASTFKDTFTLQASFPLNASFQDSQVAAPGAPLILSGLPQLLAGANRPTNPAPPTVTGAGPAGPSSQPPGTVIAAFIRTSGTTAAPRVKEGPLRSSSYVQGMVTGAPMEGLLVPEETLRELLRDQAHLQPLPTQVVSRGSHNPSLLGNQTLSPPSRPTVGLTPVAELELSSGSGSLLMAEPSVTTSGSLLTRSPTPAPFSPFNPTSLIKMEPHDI
# Outline: as §1
# ELK4 = target: T3, ELK4 (Homo sapiens, UniProt P28324-2 1-405); details: protein: recombinant; tags: N-terminal GST; dsDNA, one strand shown
# T3 sequence: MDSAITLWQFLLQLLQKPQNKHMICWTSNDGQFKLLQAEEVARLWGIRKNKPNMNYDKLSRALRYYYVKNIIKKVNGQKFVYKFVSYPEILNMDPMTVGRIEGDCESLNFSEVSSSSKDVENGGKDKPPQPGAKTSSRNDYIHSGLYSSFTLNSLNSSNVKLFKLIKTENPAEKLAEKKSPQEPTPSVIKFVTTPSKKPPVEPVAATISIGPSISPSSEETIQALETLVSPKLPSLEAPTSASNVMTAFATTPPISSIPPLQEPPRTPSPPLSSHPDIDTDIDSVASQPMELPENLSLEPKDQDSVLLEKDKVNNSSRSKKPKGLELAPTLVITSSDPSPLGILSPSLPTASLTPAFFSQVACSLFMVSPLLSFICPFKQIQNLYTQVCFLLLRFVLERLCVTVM
# Outline: as §1
# ETV2 = target: T4, ETV2 (Homo sapiens, UniProt O00321 1-342); details: protein: recombinant; tags: N-terminal GST; dsDNA, one strand shown
# T4 sequence: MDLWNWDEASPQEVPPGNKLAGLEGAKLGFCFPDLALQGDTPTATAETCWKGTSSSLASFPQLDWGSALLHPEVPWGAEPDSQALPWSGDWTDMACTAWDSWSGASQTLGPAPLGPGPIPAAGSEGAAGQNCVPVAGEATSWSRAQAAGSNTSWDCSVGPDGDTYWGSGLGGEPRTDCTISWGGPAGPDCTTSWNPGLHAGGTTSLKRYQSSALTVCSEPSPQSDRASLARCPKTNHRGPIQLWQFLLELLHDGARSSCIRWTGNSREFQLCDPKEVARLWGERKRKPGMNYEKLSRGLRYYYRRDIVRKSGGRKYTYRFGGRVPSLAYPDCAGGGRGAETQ
# Outline: as §1
# ELF3 = target: T5, ELF3 (Homo sapiens, UniProt P78545 1-371); details: protein: recombinant; tags: N-terminal GST; dsDNA, one strand shown
# T5 sequence: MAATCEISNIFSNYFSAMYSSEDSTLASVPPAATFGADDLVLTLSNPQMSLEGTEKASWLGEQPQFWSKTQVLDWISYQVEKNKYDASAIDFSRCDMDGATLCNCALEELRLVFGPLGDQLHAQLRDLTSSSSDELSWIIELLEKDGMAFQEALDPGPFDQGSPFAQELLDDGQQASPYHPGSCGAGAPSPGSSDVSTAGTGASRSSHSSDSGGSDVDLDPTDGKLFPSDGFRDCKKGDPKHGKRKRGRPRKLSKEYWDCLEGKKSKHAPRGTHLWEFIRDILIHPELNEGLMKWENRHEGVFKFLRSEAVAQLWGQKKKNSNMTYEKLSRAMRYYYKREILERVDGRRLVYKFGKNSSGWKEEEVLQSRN
# Outline: as §1
# CRX = CRX (Homo sapiens, UniProt O43186 1-299); details: protein: recombinant; tags: N-terminal GST; dsDNA, one strand shown
# CRX, sequence (O43186 whole entry): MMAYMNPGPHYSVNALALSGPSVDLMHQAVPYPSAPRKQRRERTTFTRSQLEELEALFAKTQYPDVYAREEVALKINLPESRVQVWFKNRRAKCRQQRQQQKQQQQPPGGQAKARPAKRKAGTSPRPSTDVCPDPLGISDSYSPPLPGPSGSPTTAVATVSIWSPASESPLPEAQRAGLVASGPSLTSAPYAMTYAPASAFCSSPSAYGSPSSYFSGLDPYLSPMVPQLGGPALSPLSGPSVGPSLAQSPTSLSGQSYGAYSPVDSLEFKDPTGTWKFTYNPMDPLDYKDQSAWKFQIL
# Outline: as §1
# ETV1 = ETV1 (Homo sapiens, UniProt P50549 1-477); details: protein: recombinant; tags: N-terminal GST; dsDNA, one strand shown
# ETV1, sequence (P50549 whole entry): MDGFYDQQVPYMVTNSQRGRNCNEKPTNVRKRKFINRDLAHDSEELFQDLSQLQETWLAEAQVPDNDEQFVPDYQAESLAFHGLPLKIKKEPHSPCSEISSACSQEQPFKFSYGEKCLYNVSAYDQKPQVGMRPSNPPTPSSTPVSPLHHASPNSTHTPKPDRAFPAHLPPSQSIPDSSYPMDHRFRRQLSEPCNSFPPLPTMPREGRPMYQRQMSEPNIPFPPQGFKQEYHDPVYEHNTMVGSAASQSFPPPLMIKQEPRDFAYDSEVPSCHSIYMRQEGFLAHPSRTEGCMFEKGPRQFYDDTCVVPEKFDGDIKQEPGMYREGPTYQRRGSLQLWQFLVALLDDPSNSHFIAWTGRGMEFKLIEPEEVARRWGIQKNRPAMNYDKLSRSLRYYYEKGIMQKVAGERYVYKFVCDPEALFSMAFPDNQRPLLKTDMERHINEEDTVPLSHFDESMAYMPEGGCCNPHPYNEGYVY
# Outline: as §1
# ERF = target: T6, ERF (Homo sapiens, UniProt P50548 1-548); details: protein: recombinant; tags: N-terminal GST; dsDNA, one strand shown
# T6 sequence: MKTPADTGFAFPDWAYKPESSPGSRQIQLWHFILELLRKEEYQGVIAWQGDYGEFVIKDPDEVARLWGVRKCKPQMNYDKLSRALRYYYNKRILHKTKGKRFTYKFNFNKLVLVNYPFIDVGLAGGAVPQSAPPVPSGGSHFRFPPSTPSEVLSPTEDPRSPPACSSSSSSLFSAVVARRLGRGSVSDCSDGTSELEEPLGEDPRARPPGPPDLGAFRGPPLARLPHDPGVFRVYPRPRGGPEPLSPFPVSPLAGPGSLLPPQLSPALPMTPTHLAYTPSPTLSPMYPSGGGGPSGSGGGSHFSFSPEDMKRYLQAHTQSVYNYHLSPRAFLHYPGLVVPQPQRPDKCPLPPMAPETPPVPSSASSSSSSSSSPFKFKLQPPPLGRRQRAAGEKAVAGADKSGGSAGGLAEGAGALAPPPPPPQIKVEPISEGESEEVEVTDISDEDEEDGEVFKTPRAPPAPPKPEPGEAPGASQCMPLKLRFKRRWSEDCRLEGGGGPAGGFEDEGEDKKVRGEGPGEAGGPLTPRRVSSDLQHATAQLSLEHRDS
# Outline: as §1
# ETV3L = target: T7, ETV3L (Homo sapiens, UniProt Q6ZN32 1-361); details: protein: recombinant; tags: N-terminal GST; dsDNA, one strand shown
# T7 sequence: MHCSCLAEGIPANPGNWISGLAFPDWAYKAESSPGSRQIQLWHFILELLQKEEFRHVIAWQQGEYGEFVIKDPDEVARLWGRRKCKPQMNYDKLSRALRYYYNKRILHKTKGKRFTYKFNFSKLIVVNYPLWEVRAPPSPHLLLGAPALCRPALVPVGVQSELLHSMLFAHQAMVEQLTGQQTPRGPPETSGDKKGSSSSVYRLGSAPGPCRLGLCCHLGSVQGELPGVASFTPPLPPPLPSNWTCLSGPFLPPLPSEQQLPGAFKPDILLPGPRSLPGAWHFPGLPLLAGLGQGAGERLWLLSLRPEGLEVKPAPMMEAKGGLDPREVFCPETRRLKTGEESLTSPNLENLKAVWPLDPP
# Outline: as §1
# ETS2 = target: T8, ETS2 (Homo sapiens, UniProt P15036 1-469); details: protein: recombinant; tags: N-terminal GST; dsDNA, one strand shown
# T8 sequence: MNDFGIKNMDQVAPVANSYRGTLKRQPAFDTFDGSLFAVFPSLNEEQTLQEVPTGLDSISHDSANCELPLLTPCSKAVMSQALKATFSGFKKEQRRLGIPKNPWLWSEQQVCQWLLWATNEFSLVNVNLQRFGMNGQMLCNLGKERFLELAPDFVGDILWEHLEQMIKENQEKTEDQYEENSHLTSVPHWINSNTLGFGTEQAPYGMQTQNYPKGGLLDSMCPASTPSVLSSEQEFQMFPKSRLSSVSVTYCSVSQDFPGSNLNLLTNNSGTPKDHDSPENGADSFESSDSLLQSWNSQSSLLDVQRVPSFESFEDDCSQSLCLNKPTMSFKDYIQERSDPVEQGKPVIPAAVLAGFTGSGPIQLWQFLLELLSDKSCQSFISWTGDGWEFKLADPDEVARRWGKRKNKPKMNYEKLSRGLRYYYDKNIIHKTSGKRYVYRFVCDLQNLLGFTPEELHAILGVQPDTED
# Outline: as §1
# SPDEF = target: T9, SPDEF (Homo sapiens, UniProt O95238 1-335); details: protein: recombinant; tags: N-terminal GST; dsDNA, one strand shown
# T9 sequence: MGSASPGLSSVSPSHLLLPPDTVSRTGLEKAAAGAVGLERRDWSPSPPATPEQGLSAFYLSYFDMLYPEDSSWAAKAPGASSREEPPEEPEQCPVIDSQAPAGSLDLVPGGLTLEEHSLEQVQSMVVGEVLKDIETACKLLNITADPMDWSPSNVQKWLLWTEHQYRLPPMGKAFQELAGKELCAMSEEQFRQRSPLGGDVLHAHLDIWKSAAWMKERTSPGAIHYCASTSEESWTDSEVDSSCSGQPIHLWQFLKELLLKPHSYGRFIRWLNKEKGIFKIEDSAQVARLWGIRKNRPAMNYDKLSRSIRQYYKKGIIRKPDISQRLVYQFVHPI
# Outline: as §1
# ETV7 = target: T10, ETV7 (Homo sapiens, UniProt Q9Y603 1-341); details: protein: recombinant; tags: N-terminal GST; dsDNA, one strand shown
# T10 sequence: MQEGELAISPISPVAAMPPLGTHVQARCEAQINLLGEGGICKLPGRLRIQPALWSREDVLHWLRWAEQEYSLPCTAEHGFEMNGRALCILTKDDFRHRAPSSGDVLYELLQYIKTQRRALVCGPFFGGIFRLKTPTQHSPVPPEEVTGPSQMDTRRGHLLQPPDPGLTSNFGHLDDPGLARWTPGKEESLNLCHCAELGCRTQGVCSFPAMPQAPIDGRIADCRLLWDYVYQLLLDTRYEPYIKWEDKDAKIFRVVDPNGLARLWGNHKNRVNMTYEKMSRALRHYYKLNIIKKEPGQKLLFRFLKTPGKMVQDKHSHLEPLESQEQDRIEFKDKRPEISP
# Outline: as §1
# ELF5 = target: T11, ELF5 (Homo sapiens, UniProt Q9UKW6-2 1-255); details: protein: recombinant; tags: N-terminal GST; dsDNA, one strand shown
# T11 sequence: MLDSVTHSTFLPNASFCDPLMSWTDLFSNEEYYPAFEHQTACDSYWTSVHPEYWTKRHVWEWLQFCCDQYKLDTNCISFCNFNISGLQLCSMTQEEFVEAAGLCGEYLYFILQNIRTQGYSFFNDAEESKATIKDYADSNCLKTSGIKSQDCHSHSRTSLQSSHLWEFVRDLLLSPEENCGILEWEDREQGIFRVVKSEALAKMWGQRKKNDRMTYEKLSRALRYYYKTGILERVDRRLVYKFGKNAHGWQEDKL
# Outline: as §1
# ETV3 = target: T12, ETV3 (Homo sapiens, UniProt P41162-2 1-143); details: protein: recombinant; tags: N-terminal GST; dsDNA, one strand shown
# T12 sequence: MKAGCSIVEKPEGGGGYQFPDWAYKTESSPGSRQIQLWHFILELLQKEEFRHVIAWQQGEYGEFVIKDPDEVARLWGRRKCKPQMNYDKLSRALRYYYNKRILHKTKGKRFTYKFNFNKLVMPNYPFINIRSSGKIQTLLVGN
# Outline: as §1
# ETV6 = ETV6 (Homo sapiens, UniProt P41212 1-452); details: protein: recombinant; tags: N-terminal GST; dsDNA, one strand shown
# ETV6, sequence (P41212 whole entry): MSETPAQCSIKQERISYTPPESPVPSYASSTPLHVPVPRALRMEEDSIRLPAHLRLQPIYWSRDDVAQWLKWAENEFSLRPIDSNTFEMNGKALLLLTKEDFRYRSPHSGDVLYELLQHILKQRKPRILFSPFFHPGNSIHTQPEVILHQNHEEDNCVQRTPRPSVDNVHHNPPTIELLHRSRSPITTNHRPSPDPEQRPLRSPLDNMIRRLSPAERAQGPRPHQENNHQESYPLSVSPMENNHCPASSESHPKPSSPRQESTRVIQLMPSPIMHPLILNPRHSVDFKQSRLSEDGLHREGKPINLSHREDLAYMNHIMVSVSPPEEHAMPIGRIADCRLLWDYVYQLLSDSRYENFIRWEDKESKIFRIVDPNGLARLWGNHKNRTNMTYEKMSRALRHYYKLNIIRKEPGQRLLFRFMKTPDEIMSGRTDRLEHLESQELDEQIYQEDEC
# Outline: as §1
sequence,measurement,setting,value
TTTTGA,binding signal,FEV,"1 fold enrichment (6-mer frequency, TF over GST control)"
same,binding signal,ETV5,"1.19 fold enrichment (6-mer frequency, TF over GST control)"
same,binding signal,HSF1,"1.12 fold enrichment (6-mer frequency, TF over GST control)"
same,binding signal,SPIC,"1.21 fold enrichment (6-mer frequency, TF over GST control)"
same,binding signal,ELF4,"1.19 fold enrichment (6-mer frequency, TF over GST control)"
same,binding signal,ELK4,"1.22 fold enrichment (6-mer frequency, TF over GST control)"
same,binding signal,ETV2,"1.2 fold enrichment (6-mer frequency, TF over GST control)"
same,binding signal,ELF3,"1.25 fold enrichment (6-mer frequency, TF over GST control)"
same,binding signal,CRX,"1.17 fold enrichment (6-mer frequency, TF over GST control)"
same,binding signal,ETV1,"1.13 fold enrichment (6-mer frequency, TF over GST control)"
same,binding signal,ERF,"1.15 fold enrichment (6-mer frequency, TF over GST control)"
same,binding signal,ETV3L,"1.07 fold enrichment (6-mer frequency, TF over GST control)"
same,binding signal,ETS2,"1.07 fold enrichment (6-mer frequency, TF over GST control)"
same,binding signal,SPDEF,"1.05 fold enrichment (6-mer frequency, TF over GST control)"
same,binding signal,ETV7,"1.02 fold enrichment (6-mer frequency, TF over GST control)"
same,binding signal,ELF5,"1 fold enrichment (6-mer frequency, TF over GST control)"
same,binding signal,ETV3,"1.03 fold enrichment (6-mer frequency, TF over GST control)"
same,binding signal,ETV6,"1.04 fold enrichment (6-mer frequency, TF over GST control)"
